For 40 sequences, sensor-assay potency score (higher = more potent) results are on record in the OligoGym collection.
Also: reference of the scale not given here.

The target in one assay is SPESP1. Description: pooled miR-30 sensor sort-seq; sequence = guide strand. As to conditions: shRNA.
With TTAATTTATGTTCTGCTGCTGC, the sensor-assay potency score (higher = more potent) was -0.241.

For the sequence TTTTATTACTTGTTCGTCCTAC, the sensor-assay potency score (higher = more potent) is 0.295.

TATTGAATACTGTAGCAGCTTT: the sensor-assay potency score (higher = more potent) was -0.369.

Regarding TAGATCTAGAATTACACAGCAT, the sensor-assay potency score (higher = more potent) was -0.409.

Consider TTTCTATCGCAGTTTCACCTGA, for which the sensor-assay potency score (higher = more potent) was -0.0302.

For the sequence ATGTATTGAATACTGTAGCAGC, the sensor-assay potency score (higher = more potent) is -1.16.

With TTGTTTGGTTTGATCGACCAGA, the sensor-assay potency score (higher = more potent) is -0.327.

A further assay deals with SPINK5. The assay is described as above. As to conditions: shRNA.
Turning to TTGAAAAAATTTCTTATCCTGG, the sensor-assay potency score (higher = more potent) was -0.827.

Consider TCTCTTTTGACTTTTGCTCTGG, for which the sensor-assay potency score (higher = more potent) is -0.0301.

Take TTTAAAATCATCACAATTCAGC: the sensor-assay potency score (higher = more potent) was -0.669.

For TTTTCTTGAAGCTTTGCCCTTT, the sensor-assay potency score (higher = more potent) is 0.275.

In the case of TTATTGATGTGCATCTTGCCAT, the sensor-assay potency score (higher = more potent) is -0.0441.

With TTTTGTTTCTAGCTCGTGCTTC, the sensor-assay potency score (higher = more potent) stood at 0.162.

ATACTCAGCACATTCGTCCTGA displayed a sensor-assay potency score (higher = more potent) of 0.519.

As to TTGCTCTTGCTCTTTCTTCTTG, the sensor-assay potency score (higher = more potent) was -0.499.

As for TTTCTTTTGCTTCTTGCTGGAA, the sensor-assay potency score (higher = more potent) is -0.544.

In the case of TTGAGAAGCTCTAACATGGGAT, the sensor-assay potency score (higher = more potent) was -0.174.

Turning to TTGTATAGAACTTTCCATCAGC, the sensor-assay potency score (higher = more potent) is -0.111.

TTGTGCATCCAAGTCTTCCATC: the sensor-assay potency score (higher = more potent) was -1.09.

In the next assay the target is SPINK6. Described as above. As to conditions: shRNA.
For GAACTCACCACAGTCAACCTGT, the sensor-assay potency score (higher = more potent) is -0.413.

For TAAAAAGCAGAAAAGAGCCAGA, the sensor-assay potency score (higher = more potent) is -0.281.

In the case of TGCTTTAGGCTAATCTTTCCAC, the sensor-assay potency score (higher = more potent) was -0.643.

Sequence TTAGATTCCCGAGTGCAGTAGA registered a sensor-assay potency score (higher = more potent) of 0.5.

Regarding ACAGTCAACCTGTCCTCCCTGA, the sensor-assay potency score (higher = more potent) was -0.55.

For TTAGGCTAATCTTTCCACCACT, the sensor-assay potency score (higher = more potent) is -0.87.

As for TAGACATACATTGAACTCCTCA, the sensor-assay potency score (higher = more potent) is -0.369.

With TAATCTTTCCACCACTTTTCAC, the sensor-assay potency score (higher = more potent) is -1.05.

Turning to TGAATTAAAGGAATCCACCAGC, the sensor-assay potency score (higher = more potent) was -0.148.

TTCCCGAGTGCAGTAGACCTTG: the sensor-assay potency score (higher = more potent) is -0.732.

Turning to TATTGCCATATGTCTGGCCATC, the sensor-assay potency score (higher = more potent) is -1.73.

Take TTTATTGCCATATGTCTGGCCA: the sensor-assay potency score (higher = more potent) is -0.38.

The next assay addresses SPOCK1. Described as above. As to conditions: shRNA.
Sequence TTTGTCATCATCCTCATCCTCA gave a sensor-assay potency score (higher = more potent) of 0.0865.

TTCCGCAACTCCTTGTCTGTGC: the sensor-assay potency score (higher = more potent) was determined as 0.679.

The sequence TTGTCTAGGAAATTGCCGTGGT returned a sensor-assay potency score (higher = more potent) of 0.282.

TCATAGTTCATGTCCAACTTGT yielded a sensor-assay potency score (higher = more potent) of 0.349.

Turning to TAATCATCGTCTCGAAAGCGGT, the sensor-assay potency score (higher = more potent) is -1.33.

TTGTCTGTGCAGGCACTCCTTT: the sensor-assay potency score (higher = more potent) was -0.821.

As for TTGCACTTGACCAAATTCGAAG, the sensor-assay potency score (higher = more potent) is -1.14.

Take TTGCACTTGGATGTGTAGGAGT: the sensor-assay potency score (higher = more potent) is -0.759.

On to TATTTGTCCACACACCAGCACT, for which the sensor-assay potency score (higher = more potent) is -1.26.
